This is part of a sample that, as a whole, favours compounds with a hit. Of some 83,000 tested, about 20% had one in any assay.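 The test compound was applied at a single concentration to cells in 96-well plates for 48 hours, and percent growth was recorded.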 Active and inactive are the calls of the source. Rule for the calls: active = growth percent below 10; inactive = the rest.

Some test systems named below: SK-MEL-2 melanoma; EKVX NSCLC; SN12C renal; UO-31 renal; TK-10 renal; ACHN renal; A498 renal; CCRF-CEM leukemia; MOLT-4 leukemia; SR leukemia; RPMI-8226 leukemia; OVCAR-8 ovarian; OVCAR-5 ovarian; OVCAR-4 ovarian; SK-OV-3 ovarian; IGROV1 ovarian; HS 578T breast; NCI/ADR-RES ovarian; OVCAR-3 ovarian.
Holding throughout (experiment): NCI-60 one-dose screen, 48 h (100 = growth as untreated, 0 = no growth, -100 = all killed)
Common to all, as to details: 10 µM unless noted

On to `COc1cc(-c2nc3ccccc3s2)ccc1OCc1nc2n(n1)S(=O)(=O)c1ccccc1N2c1ccccc1`, for which the growth in the experiment on SK-MEL-2 melanoma was 98.5% (inactive); in the experiment with EKVX NSCLC it was 95.4% (inactive); in the experiment with SN12C renal, 108% (inactive); in the experiment with UO-31 renal it was 82.4% (inactive); with TK-10 renal, 121% (inactive); in the experiment with ACHN renal, 107% (inactive). For the same molecule, the growth with A498 renal is 100% (inactive); with CCRF-CEM leukemia, 112% (inactive); in the experiment with MOLT-4 leukemia it was 80.5% (inactive); in the experiment on SR leukemia, 23.7% (inactive); with RPMI-8226 leukemia, 88.9% (inactive); in the experiment on OVCAR-8 ovarian, 103% (inactive). Further, the growth with OVCAR-5 ovarian is 104% (inactive); with OVCAR-4 ovarian, 102% (inactive); in the experiment on SK-OV-3 ovarian, 110% (inactive); with IGROV1 ovarian, 56.1% (inactive); in the experiment on HS 578T breast it was 97% (inactive); with NCI/ADR-RES ovarian, 107% (inactive).

Consider `COc1ccccc1S(=O)(=O)Nc1ccc2c3c(cc(-c4cnn(C5CC5)c4)nc13)C(=O)N2C`, for which the growth is 78.6% (inactive) in the experiment with SK-MEL-2 melanoma; 56.1% (inactive) with EKVX NSCLC; 76.7% (inactive) in the experiment with SN12C renal; 34.9% (inactive) in the experiment on UO-31 renal; 48.2% (inactive) in the experiment with TK-10 renal; 68% (inactive) in the experiment on ACHN renal. Further, the growth with A498 renal is 59.3% (inactive); in the experiment on CCRF-CEM leukemia, 76.9% (inactive); with MOLT-4 leukemia, 56.3% (inactive); with SR leukemia, 51.3% (inactive); in the experiment with RPMI-8226 leukemia it was 10% (inactive); in the experiment with OVCAR-8 ovarian it was 70.1% (inactive). Further, the growth is 72.6% (inactive) in the experiment with OVCAR-5 ovarian; 62.2% (inactive) in the experiment on OVCAR-4 ovarian; 55.8% (inactive) in the experiment on SK-OV-3 ovarian; 59.2% (inactive) in the experiment with IGROV1 ovarian; 69.8% (inactive) in the experiment on OVCAR-3 ovarian; 55.9% (inactive) in the experiment with HS 578T breast. Also, in the experiment on NCI/ADR-RES ovarian, the growth was 59% (inactive).

Regarding `COc1ccc(/C=C/C(=O)/C=C(/C=C/c2ccc(OC)c(OC)c2OC)OB(F)F)c(OC)c1OC`, the growth is 76% (inactive) in the experiment with SK-MEL-2 melanoma; 65.8% (inactive) in the experiment on EKVX NSCLC; 20.6% (inactive) in the experiment on SN12C renal; 16.8% (inactive) in the experiment with UO-31 renal; 35.6% (inactive) in the experiment with TK-10 renal; -16.4% (active) in the experiment on ACHN renal. In addition, the growth with A498 renal is 95.1% (inactive); in the experiment with CCRF-CEM leukemia, -2.62% (active); in the experiment on MOLT-4 leukemia it was 3.43% (active); in the experiment on SR leukemia, 0.627% (active); in the experiment on RPMI-8226 leukemia it was 2.74% (active); in the experiment with OVCAR-8 ovarian it was 10% (inactive). The growth with OVCAR-5 ovarian was 62.9% (inactive); in the experiment on OVCAR-4 ovarian, 47.4% (inactive); in the experiment with SK-OV-3 ovarian, 76.8% (inactive); in the experiment on IGROV1 ovarian, 26.3% (inactive); in the experiment on OVCAR-3 ovarian it was 5.1% (active); in the experiment on HS 578T breast, 23.6% (inactive). The growth with NCI/ADR-RES ovarian is 32.5% (inactive).

Regarding `COc1cc(NC(C)CCCN2C(=O)c3ccccc3C2=O)c2nc(C)ccc2c1OC` (stereo not given), the growth is 96.8% (inactive) with SK-MEL-2 melanoma; 96.3% (inactive) in the experiment with EKVX NSCLC; 92.1% (inactive) in the experiment on SN12C renal; 98.1% (inactive) in the experiment on UO-31 renal; 98.8% (inactive) in the experiment on TK-10 renal; 99.5% (inactive) with ACHN renal. In addition, the growth is 97.5% (inactive) in the experiment with A498 renal; -56.3% (active) with CCRF-CEM leukemia; 73.6% (inactive) with MOLT-4 leukemia; 36.7% (inactive) with SR leukemia; 70.1% (inactive) in the experiment with RPMI-8226 leukemia; 88.2% (inactive) with OVCAR-8 ovarian. For the same molecule, the growth is 100% (inactive) in the experiment with OVCAR-5 ovarian; 69.4% (inactive) with OVCAR-4 ovarian; 106% (inactive) in the experiment on SK-OV-3 ovarian; 129% (inactive) with IGROV1 ovarian; 113% (inactive) with HS 578T breast.

For the molecule `CC(=O)Nc1ccc([I+]c2ccc([N+](=O)[O-])cc2)cc1`, the growth in the experiment with SK-MEL-2 melanoma was 103% (inactive); in the experiment on EKVX NSCLC, 88.7% (inactive); with SN12C renal it was 88.3% (inactive); in the experiment on UO-31 renal, 60.8% (inactive); with TK-10 renal it was 87.4% (inactive); in the experiment with ACHN renal, 89.7% (inactive). Further, the growth in the experiment on A498 renal was 104% (inactive); in the experiment on CCRF-CEM leukemia, 89.2% (inactive); in the experiment with MOLT-4 leukemia, 86.9% (inactive); in the experiment with SR leukemia, 87.7% (inactive); with RPMI-8226 leukemia it was 92.7% (inactive); with OVCAR-8 ovarian, 95% (inactive). The growth is 116% (inactive) in the experiment on OVCAR-5 ovarian; 90% (inactive) with OVCAR-4 ovarian; 94.4% (inactive) in the experiment with SK-OV-3 ovarian; 80.8% (inactive) in the experiment on IGROV1 ovarian; 94.9% (inactive) in the experiment with OVCAR-3 ovarian; 113% (inactive) in the experiment with NCI/ADR-RES ovarian.

As to `CN(C)c1ccc(/C=N/n2c(-c3cc(F)c(Cl)cc3Cl)nn(CN3CCOCC3)c2=S)cc1`, the growth in the experiment on SK-MEL-2 melanoma was 104% (inactive); with EKVX NSCLC, 107% (inactive); in the experiment with SN12C renal it was 103% (inactive); in the experiment on UO-31 renal it was 69.1% (inactive); in the experiment on TK-10 renal it was 107% (inactive); with ACHN renal it was 98.6% (inactive). Further, the growth in the experiment with A498 renal is 77.9% (inactive); with CCRF-CEM leukemia, 92.4% (inactive); in the experiment with MOLT-4 leukemia, 88.8% (inactive); with SR leukemia, 83.6% (inactive); with RPMI-8226 leukemia it was 97.2% (inactive); in the experiment on OVCAR-8 ovarian, 104% (inactive). For the same molecule, the growth with OVCAR-5 ovarian is 92.8% (inactive); in the experiment with OVCAR-4 ovarian it was 106% (inactive); in the experiment with SK-OV-3 ovarian, 101% (inactive); in the experiment with IGROV1 ovarian, 104% (inactive); in the experiment with HS 578T breast, 110% (inactive).

Regarding `C=CCn1c(SCC(=O)Nc2ccc(/C(C)=N\O)cc2)nnc1-c1cc(-c2ccc(OC)cc2)nc2ccccc12`, the growth is 22.3% (inactive) with SK-MEL-2 melanoma; 42.5% (inactive) in the experiment with EKVX NSCLC; 44.4% (inactive) with SN12C renal; 14.7% (inactive) in the experiment with UO-31 renal; 37.5% (inactive) in the experiment with TK-10 renal; 28.9% (inactive) in the experiment with ACHN renal. Further, the growth was 38.7% (inactive) with A498 renal; 15% (inactive) in the experiment with CCRF-CEM leukemia; 1.81% (active) with MOLT-4 leukemia; 33.8% (inactive) in the experiment on SR leukemia; 17.3% (inactive) in the experiment with RPMI-8226 leukemia; 15.3% (inactive) with OVCAR-8 ovarian. Moreover, the growth in the experiment on OVCAR-5 ovarian is 79.4% (inactive); in the experiment on OVCAR-4 ovarian, 53% (inactive); with SK-OV-3 ovarian, 52.8% (inactive); with IGROV1 ovarian, 11.1% (inactive); with HS 578T breast it was 46% (inactive); in the experiment with NCI/ADR-RES ovarian, 13.7% (inactive).

As for `Cc1ccc(-c2cc(-c3nnc(SCC(=O)c4ccccc4)o3)c3ccccc3n2)cc1`, the growth is 90.7% (inactive) in the experiment on SK-MEL-2 melanoma; 83.4% (inactive) in the experiment on EKVX NSCLC; 101% (inactive) in the experiment with SN12C renal; 74.6% (inactive) with UO-31 renal; 61.8% (inactive) in the experiment with TK-10 renal; 93.9% (inactive) with ACHN renal. Also, the growth with A498 renal was 77% (inactive); in the experiment with CCRF-CEM leukemia, 100% (inactive); in the experiment on MOLT-4 leukemia, 95.2% (inactive); in the experiment with SR leukemia, 77.4% (inactive); in the experiment with RPMI-8226 leukemia it was 106% (inactive); in the experiment with OVCAR-8 ovarian it was 100% (inactive). Further, the growth is 92% (inactive) with OVCAR-5 ovarian; 86% (inactive) in the experiment with OVCAR-4 ovarian; 106% (inactive) in the experiment on SK-OV-3 ovarian; 94.1% (inactive) in the experiment on IGROV1 ovarian; 97.7% (inactive) in the experiment on OVCAR-3 ovarian; 101% (inactive) with HS 578T breast. Also, the growth in the experiment with NCI/ADR-RES ovarian is 91.9% (inactive).

The record behind these values is PubChem BioAssay (NCI).
